# Experiments:
# Test in all cases: yeast three-hybrid, YBZ-1, SC-Leu-His + 0.5 mM 3-AT, 4 days
# Conditions in all cases: tags: N-Gal4 AD-HA kept; label: inside an RPR1-promoter hybrid RNA with tandem MS2 sites; ssRNA
# PUM1 PUF domain R1-CFK = PUM1 PUF domain R1-CFK (Homo sapiens, UniProt Q14671 828-1176, S863C;R864F;Q867K)
# Outline: (§1)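 Pumilio-1 PUF domain libraries, randomized at the three base-contacting residues of each repeat, were co-expressed with matching RNA elements from a centromeric plasmid in strain YBZ-1, which carries a LexA–MS2 coat fusion and a HIS3 reporter. Transformants grew for four days on SC-Leu (input) or on SC-Leu-His + 0.5 mM 3-AT (selection), and the repeat regions were PCR-amplified and Illumina-sequenced. The interaction score is the log change in variant frequency from input to selection. That logarithm is base 2, with a pseudocount of 1 where a variant was absent.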
# PUM1 PUF domain R1-HRR = PUM1 PUF domain R1-HRR (Homo sapiens, UniProt Q14671 828-1176, S863H;Q867R)
# Outline: as §1
# PUM1 PUF domain R1-NGR = PUM1 PUF domain R1-NGR (Homo sapiens, UniProt Q14671 828-1176, S863N;R864G;Q867R)
# Outline: as §1
# PUM1 PUF domain R6-FRE = biological target: T1, PUM1 PUF domain R6-FRE (Homo sapiens, UniProt Q14671 828-1176, N1043F;Y1044R;Q1047E)
# T1 sequence: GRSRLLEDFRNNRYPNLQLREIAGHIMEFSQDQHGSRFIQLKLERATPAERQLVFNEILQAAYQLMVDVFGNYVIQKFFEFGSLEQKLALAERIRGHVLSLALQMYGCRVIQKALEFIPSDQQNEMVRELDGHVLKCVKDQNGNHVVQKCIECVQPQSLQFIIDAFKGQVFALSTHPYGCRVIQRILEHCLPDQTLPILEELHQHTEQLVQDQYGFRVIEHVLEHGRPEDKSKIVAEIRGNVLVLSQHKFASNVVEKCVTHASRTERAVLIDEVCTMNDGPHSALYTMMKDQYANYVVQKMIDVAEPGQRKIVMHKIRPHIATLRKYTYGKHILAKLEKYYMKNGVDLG
# Outline: as §1
# PUM1 PUF domain R4-CCM = PUM1 PUF domain R4-CCM (Homo sapiens, UniProt Q14671 828-1176, N971C;H972C;Q975M)
# Outline: as §1
# PUM1 PUF domain R2-KFG = PUM1 PUF domain R2-KFG (Homo sapiens, UniProt Q14671 828-1176, N899K;Y900F;Q903G)
# Outline: as §1
# PUM1 PUF domain R4-WGF = PUM1 PUF domain R4-WGF (Homo sapiens, UniProt Q14671 828-1176, N971W;H972G;Q975F)
# Outline: as §1
# PUM1 PUF domain R5-KYG = PUM1 PUF domain R5-KYG (Homo sapiens, UniProt Q14671 828-1176, C1007K;R1008Y;Q1011G)
# Outline: as §1
# PUM1 PUF domain R4-YLL = PUM1 PUF domain R4-YLL (Homo sapiens, UniProt Q14671 828-1176, N971Y;H972L;Q975L)
# Outline: as §1
# PUM1 PUF domain R4-PWC = PUM1 PUF domain R4-PWC (Homo sapiens, UniProt Q14671 828-1176, N971P;H972W;Q975C)
# Outline: as §1
# PUM1 PUF domain R8-KWL = PUM1 PUF domain R8-KWL (Homo sapiens, UniProt Q14671 828-1176, N1122K;Y1123W;Q1126L)
# Outline: as §1
# PUM1 PUF domain R5-DFG = PUM1 PUF domain R5-DFG (Homo sapiens, UniProt Q14671 828-1176, C1007D;R1008F;Q1011G)
# Outline: as §1
# PUM1 PUF domain R7-RRG = PUM1 PUF domain R7-RRG (Homo sapiens, UniProt Q14671 828-1176, S1079R;N1080R;E1083G)
# Outline: as §1
# PUM1 PUF domain R5-KYG, sequence (Q14671 828-1176 C1007K/R1008Y/Q1011G): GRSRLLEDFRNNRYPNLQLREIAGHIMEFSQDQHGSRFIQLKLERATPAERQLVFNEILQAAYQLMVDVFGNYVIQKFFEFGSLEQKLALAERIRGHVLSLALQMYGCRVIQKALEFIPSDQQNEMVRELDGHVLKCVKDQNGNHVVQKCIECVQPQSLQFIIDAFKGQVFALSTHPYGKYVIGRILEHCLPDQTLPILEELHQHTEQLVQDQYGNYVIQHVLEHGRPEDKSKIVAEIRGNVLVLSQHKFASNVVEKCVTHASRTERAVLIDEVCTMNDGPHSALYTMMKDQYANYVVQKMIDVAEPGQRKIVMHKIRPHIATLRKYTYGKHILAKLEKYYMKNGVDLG
sequence,measurement,setting,value
GGCUAGAACUAGUGGAUCCCCCGGCGCCCGGCGGCUCGAGCCCGGGUAAGUGUAAAUUGUCUGCAUGCCGCCGGGCGCCAUGCCUGCAGGUCGACUCUAGAAAACAUG,binding signal,PUM1 PUF domain R1-CFK,3.31 log2 enrichment (interaction score)
same,binding signal,PUM1 PUF domain R1-HRR,2.71 log2 enrichment (interaction score)
same,binding signal,PUM1 PUF domain R1-NGR,2.32 log2 enrichment (interaction score)
GGCUAGAACUAGUGGAUCCCCCGGCGCCCGGCGGCUCGAGCCCGGGUAAGUGUAAAUAGUCUGCAUGCCGCCGGGCGCCAUGCCUGCAGGUCGACUCUAGAAAACAUG,binding signal,PUM1 PUF domain R6-FRE,3.3 log2 enrichment (interaction score)
same,binding signal,PUM1 PUF domain R4-CCM,1.07 log2 enrichment (interaction score)
same,binding signal,PUM1 PUF domain R2-KFG,7.86 log2 enrichment (interaction score)
same,binding signal,PUM1 PUF domain R4-WGF,4.73 log2 enrichment (interaction score)
same,binding signal,PUM1 PUF domain R5-KYG,3.77 log2 enrichment (interaction score)
same,binding signal,PUM1 PUF domain R4-YLL,4.38 log2 enrichment (interaction score)
same,binding signal,PUM1 PUF domain R4-PWC,7.51 log2 enrichment (interaction score)
same,binding signal,PUM1 PUF domain R8-KWL,5.16 log2 enrichment (interaction score)
same,binding signal,PUM1 PUF domain R5-DFG,3.79 log2 enrichment (interaction score)
GGCUAGAACUAGUGGAUCCCCCGGCGCCCGGCGGCUCGAGCCCGGGUAAGUGUAUAUAGUCUGCAUGCCGCCGGGCGCCAUGCCUGCAGGUCGACUCUAGAAAACAUG,binding signal,PUM1 PUF domain R4-CCM,2.39 log2 enrichment (interaction score)
GGCUAGAACUAGUGGAUCCCCCGGCGCCCGGCGGCUCGAGCCCGGGUAAGUCUAAAUAGUCUGCAUGCCGCCGGGCGCCAUGCCUGCAGGUCGACUCUAGAAAACAUG,binding signal,PUM1 PUF domain R7-RRG,3.12 log2 enrichment (interaction score)

# Source: paper PMC8384837, “Expanding the binding specificity for RNA recognition by a PUF domain”
